This note sets out measurements from PubChem BioAssay (NCI).

This is part of a sample that, as a whole, favours compounds with a hit. Of some 83,000 tested, about 20% had one in any assay.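 Treatment: one concentration, 48 hours, 96-well format. Scoring: percent growth, with anything below 10 considered active.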 Activity calls are given as the source filed them.

The subject of this assay is NCI/ADR-RES ovarian. Briefly: NCI-60 one-dose screen, 48 h (100 = growth as untreated, 0 = no growth, -100 = all killed). As to conditions: 10 µM unless noted.
In the case of `O=C(Nc1nc2ccccc2s1)Nc1ccccc1Cl`, the growth is 76% (inactive).

Turning to `Cc1ccc(C(=O)Nc2cc(-n3ccnc3C)cc(C(F)(F)F)c2)cc1C#Cc1cnc2cccnn12`, the growth is 4.26% (active).

With `O=C(c1ccc(O)cc1)C1[C@H](c2ccc(Cl)cc2)[C@@H](c2ccccc2)NC12C(=O)Nc1ccccc12` (stereo partly drawn), the growth was -35% (active).

In the case of `COc1ccc(-c2nc3ccc(-c4nnc(SCC(=O)Nc5ccc(/C(C)=N\O)cc5)o4)cc3[nH]2)cc1`, the growth was 108% (inactive).

As to `C[C@H]1[C@@H](CC(=O)N[C@@H](Cc2coc3ccccc23)B(O)O)O[C@@H]2OC3(C)CC[C@H]4[C@H](C)CC[C@@H]1[C@@]24O3`, the growth was 19.5% (inactive).

As to `Cc1cc(C(NC(=O)C2CC3(CC(Nc4cccc5c4C(=O)N(C4CCC(=O)NC4=O)C5=O)C3)C2)c2ccc3c(c2)OC(F)(F)O3)c(O)c2ncccc12` (stereo not drawn), the growth was 12.2% (inactive).

Consider `NC(=O)c1ccc(-c2ccc3ncnc(N4CCc5cc(F)c(Cl)cc54)c3c2)cn1`, for which the growth was 74.6% (inactive).

Turning to `CCN1C(=O)N(CC)C2NNC(Sc3c(C(=O)O)c4ccccc4n(CCC(C)C)c3=O)=NC21` (stereo not drawn), the growth was -35.4% (active).

For the molecule `COc1ccc2[nH]c(O)c(N=Nc3nc(-c4ccc(Cl)cc4)cs3)c2c1`, the growth is -37.4% (active).

For the molecule `CC[C@]12C=CCN3CC[C@@]4(c5ccc(OC)cc5N(C)[C@H]4[C@@](O)(C(=O)OC)[C@@H]1OC(=O)CCCC[P+](c1ccc(F)cc1)(c1ccc(F)cc1)c1ccc(F)cc1)[C@@H]32`, the growth was 105% (inactive).

`COc1cccc(/C=C/c2nc3ccccc3c(=O)n2CC(=O)Nc2ccccc2)c1`: the growth is 33% (inactive).

For the molecule `O=C(c1ccc(Cl)cc1)C1[C@H](c2ccccc2Cl)[C@@H](c2ccccc2)NC12C(=O)Nc1ccc(Br)cc12` (stereo partly drawn), the growth was -87% (active).

Consider `O=C(CSc1nnc(-c2ccc(-c3nc4ccc(Cl)cc4[nH]3)cc2)o1)Nc1ccc(Cl)cc1`, for which the growth is 11.4% (inactive).

For the molecule `N#Cc1c(NC(=O)N2CCOCC2)n(-c2ccc(OC(F)(F)F)cc2)c2cc(F)ccc12`, the growth is 80.5% (inactive).

Regarding `O=C(N/N=C/c1ccc(Cl)o1)c1[nH]c2ccc(Br)cc2c1-c1ccccc1`, the growth was -79% (active).

As to `CC1=C(C(=O)OCc2ccccc2)C(c2cccc3ccccc23)n2c(nc3ccccc32)N1` (stereo not drawn), the growth was -6.92% (active).

As to `CC1=NN(C2=NC(=O)C(CC(=O)Nc3ccccc3C(F)(F)F)S2)C(c2ccc(N(C)C)cc2)C1` (stereo not drawn), the growth is 62.7% (inactive).

As for `CN1C(=O)C2(C(C#N)=C(c3ccc(Cl)cc3)Nc3c2c(-c2ccccc2)nn3-c2ccccc2)c2ccccc21` (stereo not drawn), the growth is 78.8% (inactive).

Regarding `O=[N+]([O-])c1cccc(-c2nnc3c(/C=C/c4ccc(F)cc4)nc4ccccc4n23)c1`, the growth is 87.4% (inactive).

Regarding `COC(=O)c1cc(C(C)=O)n2c3ccccc3c3ccccc3c12`, the growth is 44.6% (inactive).

In the case of `CCCCCCCOc1ccc(S(=O)(=O)Nc2ccc(C)c(F)c2C(=O)O)cc1`, the growth was 94.4% (inactive).

On to `COc1ccc2[nH]cc(-c3cc4nc(-c5cn(C)c6ncc(Br)cc56)cc(N)n4n3)c2c1`, for which the growth is -44.8% (active).

With `COc1ccc2c(c1)N=c1c-2cc2c(O)[nH]c(=S)n2c1=O`, the growth is 26.7% (inactive).

`CC(C)C[C@H](NC(=O)[C@@H]1CCCCCCCCCCC(=O)N[C@@H](CC(=O)N2CCC[C@@H]2C2CCCC2)C(=O)N1)B(O)O`: the growth is 1.84% (active).

Turning to `O=C1NC(=S)/C(=C/c2cn(-c3ccccc3)nc2-c2ccccc2)S1`, the growth is 18.6% (inactive).

As to `CN(C)C(=O)c1cc(-c2ccc3ncnc(N4CCc5cc(F)c(Cl)cc54)c3c2)cnc1N`, the growth was -12.5% (active).

In the case of `N#C/C(=C/c1ccc(Cl)cc1)c1nnc(NC(=O)c2ccc(-n3c(=O)[nH]c4ccccc4c3=O)cc2)s1`, the growth was 81.5% (inactive).

Regarding `COc1c(B(O)O)cc(F)cc1-c1nc2c(F)cc3[nH]ncc3c2c2c1CCCC2`, the growth is 17.4% (inactive).

For the molecule `O=C(CSc1nc2sc3c(c2c(=O)n1-c1ccc(Cl)cc1)CCCC3)NNC(=O)c1ccc(Br)cc1`, the growth is 66% (inactive).

On to `CN(C)c1ccc(/C=C/c2n(Cc3ccc4ccccc4c3)c3ccccc3[n+]2Cc2ccc3ccccc3c2)cc1`, for which the growth was -80.7% (active).

In the case of `COc1ccc2[nH]c(=O)cc(-n3ncc(C(=O)/C=C/c4cc(OC)c(OC)c(OC)c4)c3C)c2c1`, the growth was 7.59% (active).

As for `COc1ccc(C(=O)C[n+]2cccc3c4ccccc4ccc32)cc1`, the growth is 97.7% (inactive).

Consider `CN1CCc2c(sc3ncnc(N/N=C/c4cccc(Cl)c4Cl)c23)C1`, for which the growth was 49.4% (inactive).

On to `COc1ccc2[nH]c(O)c(N=Nc3nc(-c4ccccc4)cs3)c2c1`, for which the growth was 3.46% (active).

As for `COc1ccc(N=Nc2c(N)nn3c(N)c(C#N)c(-c4ccc(F)cc4)nc23)cc1`, the growth was 25.1% (inactive).

`C=CCSc1nnc(-c2ccc(-c3nc4ccccc4[nH]3)cc2)o1`: the growth is 61.1% (inactive).

Take `Cc1oc(-c2ccccc2)nc1CN[C@@H]1C[C@@H]2C[C@H]([C@H]1C)C2(C)C`: the growth is -38.1% (active).

As for `COc1ccc(NC2=C(I)C(=O)C(C)=C(C)C2=O)cc1`, the growth was -20% (active).
